The sample as a whole holds a higher share of hits than the screen did.
Methyltransferases: Primary Screen for Target Class Profiling of Small Molecule Inhibitors of Methyltransferases; purified enzyme, MTase-Glo SAH luminescence; active compounds read low; calls only at 40 µM; hit rate 3.9% among 25,000; call rule not given here
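Each enzyme was assayed with SAM and its substrate. SAH formation detected by MTase-Glo luminescence; single-point 40 uM screen[…].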
* = called active by the depositor; i = inactive; + = active, no number; ! = not confirmed by another sample. % is scaled to controls: 0 for no effect and ±100 for the full control effect.

SMILES	Methyltransferases
O=C(CCc1nnc2n(Cc3ccccc3Cl)c(=O)c3ccccc3n12)N1CCN(c2ncccn2)CC1	i
Cn1c(=O)c2ccc(C(=O)NC3CCCCC3)cc2n2c(=O)n(CC(=O)Nc3ccccc3F)nc12	i
CC(CCc1ccc(O)cc1)NCCc1ccc(O)c(O)c1 (stereo unspecified)	i
COCCCNC(=O)c1cc2n(n1)CC(C)(C(=O)NC1CCCC1)N(C)C2=O (stereo unspecified)	i
CCOc1ccccc1C(=O)NC1CCN(c2cc(C)cc(C)c2)C1=O (stereo unspecified)	i
CC(C)CCNC(=O)CCc1nnc2n(Cc3ccc(F)cc3)c(=O)c3ccccc3n12	i
CC1(C(=O)NC2CCCCC2)Cn2nc(-c3cccs3)cc2C(=O)N1Cc1ccc(Cl)cc1 (stereo unspecified)	i
CCCn1c(=O)c2ccc(C(=O)NCC(C)C)cc2n2c(=O)n(CC(=O)Nc3ccccc3C)nc12	i
COc1cc(/C=C(\C#N)C(=O)c2ccc(O)c(O)c2)cc(I)c1O	+
CC(C)c1cc2c(N3CCN(C4=NCC(C)(C)S4)CC3)ncnc2s1	+
Cc1ccc(CN2C(=O)c3cc4ccccc4n3CC2(C)C(=O)NCCCOC(C)C)cc1 (stereo unspecified)	i
N[C@@H](Cc1cc(I)c(Oc2ccc(O)c(I)c2)c(I)c1)C(=O)O	+!
NCCCNc1ccc(Nc2nccc(Nc3cc(C4CC4)[nH]n3)n2)cc1	+
COC(=O)c1ncn2c1C(=O)N(c1ccc3c(c1)OCCO3)C(C)(C(=O)NCc1ccccc1)C2 (stereo unspecified)	i
Cc1ccc(CN2CC(=O)N(Cc3ccccc3F)c3ccccc3S2(=O)=O)cc1	i
Cc1ccc(C(=O)Cn2nc3n(C(C)C)c(=O)c4ccc(C(=O)NC5CCCCC5)cc4n3c2=O)cc1	i
CCCn1c(=O)c2cc(Cl)ccc2n2c(=O)n(CC(=O)Nc3cc(F)ccc3F)nc12	i
CNc1nccc(-c2cccnc2Oc2cc(C(=O)Nc3cccc(C(F)(F)F)c3)ccc2C)n1	i
CC[C@H]1CN(c2nc(N)c(C(N)=O)nc2Cl)CCN1C1CCN(Cc2ccc(Cl)cc2)CC1	+
CC1CCC2(C(=O)OC3OC(CO)C(O)C(O)C3O)CCC3(C)C(=CCC4C5(C)CC(O)C(O)C(C)(C(=O)O)C5CCC43C)C2C1(C)O (stereo unspecified)	i
COc1ccc(C(O)C(C)OC2OC(CO)C(O)C(O)C2O)cc1 (stereo unspecified)	i
CCOC(=O)c1cc2n(n1)CC(C)(C(=O)NC1CCCC1)N(c1ccc(OC)cc1)C2=O (stereo unspecified)	i
CCCn1c(=O)c2ccc(C(=O)NC(C)CC)cc2n2c(SCC(=O)Nc3cc(C)cc(C)c3)nnc12 (stereo unspecified)	i
CC(C)CCNC(=O)C1c2c(n(C)c3ccccc23)SCC(=O)N1Cc1ccc(F)cc1 (stereo unspecified)	i
CCOC(=O)c1ccc(N2C(=O)CSc3c(c4ccccc4n3C)C2C(=O)NCCC(C)C)cc1 (stereo unspecified)	i
SMILES	Methyltransferases
CC(C)n1nc(-c2ccc3oc(N)nc3c2)c2c(N)ncnc21	i
C=C(C(=O)O)[C@H]1C[C@]2(C)C(=O)CC[C@]23O[C@H]1C[C@@H]3C	+
Cc1ccc(NS(=O)(=O)c2cc3[nH]c(=O)[nH]c3cc2C)c(C)c1	i
Cn1cccc1CN1C[C@@H](CO)[C@H](c2ccncc2)C1	i
CC(C)Oc1ccc(CNC(=O)Cn2ccc3cc(S(=O)(=O)N4CCCCC4)ccc32)cc1	i
CCCn1c(=O)c2ccc(C(=O)NC(C)C)cc2n2c(=O)n(CC(=O)NC(C)C)nc12	i
CC(=O)Nc1c2n(c3ccccc13)CC(C)(C(=O)NCCC(C)C)N(Cc1ccc(F)cc1)C2=O (stereo unspecified)	i
CNc1nccnc1-c1cccc(CN2CCOCC2)c1	i
O=C(CN1C(=O)C2(CCCCC2)C1c1ccccc1)NCCc1c[nH]c2ccccc12 (stereo unspecified)	i
CC1(C(=O)NC2CCCC2)Cn2c(cc3ccccc32)C(=O)N1Cc1ccc(F)cc1 (stereo unspecified)	i
COc1ccc(-c2cc3n(n2)CC(C)(C(=O)NCc2ccccc2OC)N(c2ccc(Cl)cc2C)C3=O)cc1 (stereo unspecified)	i
COc1cc2c(Nc3ccc(NC(=O)c4ccccc4)cc3)ncnc2cc1OCCCN1CCOCC1	i
Cc1ccccc1Cn1nc2n(CCc3ccccc3)c(=O)c3ccccc3n2c1=O	i
CC1(C(=O)NC2CCCCCCC2)Cn2c(cc3sccc32)C(=O)N1CC1CCCO1 (stereo unspecified)	i
CC12CCC3C1C(c1c(cc(O)c(C(=O)c4ccccc4)c1O)O2)C3(C)C (stereo unspecified)	+
CC(C)OC(=O)C(C)Oc1ccc2c(-c3ccccc3)cc(=O)oc2c1 (stereo unspecified)	i
CC(C)NC(=O)c1ccc2c(=O)n(Cc3ccccc3)c3nn(Cc4ccccc4)c(=O)n3c2c1	i
COc1ccc(Cl)cc1S(=O)(=O)NCCn1c(-c2ccc(F)cc2)nc2ccccc21	i
CC(NC(=O)c1cc2n(n1)CC(C)(C(=O)NC1CCCC1)N(C)C2=O)c1ccc2c(c1)OCCO2 (stereo unspecified)	i
CN(C)C/C=C/C(=O)Nc1cc2c(Nc3ccc(F)c(Cl)c3)ncnc2cc1O[C@H]1CCOC1	+
CC1=CC(=O)CC(C)(C)C1/C=C/C(C)OC1OC(COC2OCC(O)C(O)C2O)C(O)C(O)C1O (stereo unspecified)	i
NC(=O)C1CCN(C(=O)CCc2nnc3n(Cc4ccc(F)cc4)c(=O)c4ccccc4n23)CC1	i
CC1=CC(=O)CC(C)(CO)C1(O)/C=C/C(C)O[C@@H]1O[C@H](CO)[C@@H](O)[C@H](O)[C@H]1O (stereo partly specified)	i
CCOC(=O)c1cc2n(n1)CC(C)(C(=O)NC1CCCCC1)N(c1ccccc1F)C2=O (stereo unspecified)	i
CN(Cc1ccc(-c2ccccc2)cc1)CC1CCCCC1	i
SMILES	Methyltransferases
COc1cccc(CN2C(=O)c3ccc(-c4ccco4)n3CC2(C)C(=O)NCc2ccccc2)c1OC (stereo unspecified)	i
CC(C)CCNC(=O)C1(C)Cn2nc(C(=O)N3CCN(C)CC3)cc2C(=O)N1C (stereo unspecified)	i
Cc1ccc(N2C(=O)c3cc(-c4cccs4)nn3CC2(C)C(=O)NC2CCCCC2)c(C)c1 (stereo unspecified)	i
CC1=C(C(=O)OC2OC(COC3OC(CO)C(O)C(O)C3O)C(O)C(O)C2O)C(C)(C)CCC1 (stereo unspecified)	i
COc1ccc(-c2nn(-c3ccccc3C)cc2CN2CCCN(C)CC2)cc1F	i
CCN1CCN(Cc2ccc(-c3cc4c(N[C@H](C)c5ccccc5)ncnc4[nH]3)cc2)CC1	+
CCC1CCCCN1C(=O)Cn1c(=O)oc2cc(S(=O)(=O)N3CC(C)CC(C)C3)ccc21 (stereo unspecified)	i
CC(C)CNC(=O)c1ccc2c(=O)n(Cc3ccccc3)c3nn(CC(=O)c4ccccc4)c(=O)n3c2c1	i
C=C1C(=O)OC2/C=C(\COC(C)=O)CC/C=C(\C=O)CC(OC(=O)CC(C)C)C12 (stereo unspecified)	i
CCc1cc(Nc2nccc(-c3c(-c4ccc(OC)c(C(=O)Nc5c(F)cccc5F)c4)nc4ccccn34)n2)c(OC)cc1N1CCC(N2CCN(S(C)(=O)=O)CC2)CC1	+
CC(=O)OC(C)C(C)(O)C(=O)O[C@@H]1CC[C@]2(C)CC(=O)C(=C(C)C)C[C@H]2[C@]1(C)OC(C)=O (stereo partly specified)	i
CC1(C(=O)NC2CCCCCC2)Cn2nc(C3CC3)cc2C(=O)N1Cc1cccc(Br)c1 (stereo unspecified)	i

Assay outcomes (PubChem BioAssay)
